HIV Env fusion: inhibitors of HIV Env-mediated cell fusion; HeLa-JRFL Env/CEM21 cell fusion, luciferase; inhibition, % at 12.3 µM; 360,000 compounds, 1.1% hits;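 active means mean replicate inhibition score of at least 50 and every replicate individually at or above 50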
EWS-Fli block: EWS/Fli transcriptional activity inhibition | 350,000 compounds, 0.67% hits | A673 NR0B1-luciferase reporter, viability-normalised | inhibition, % at 12.6 µM;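 active means mean inhibition of at least 50% after viability correction, with every replicate also passing that limit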;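 further: firefly luciferase signal divided by Alamar Blue viability fluorescence both relative to DMSO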
GSIS activator: primary screen for activators of insulin secretion dependent on glucose, INS-1E cells, GLuc reporter luminescence; 370,000 compounds, 0.61% hits; activation, % at 16.6 µM; INS-1E GLuc reporter insulin secretion, 2-3 h; AID 743287;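 active means lowest replicate activation of at least 40%, so every replicate reaches that level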
PAX8 reporter: PAX8 transcriptional activity inhibition. AID 652154. RMG-I TPO-luciferase reporter, SteadyGlo, 24 h. 360,000 compounds, 1.2% hits. inhibition, % at 12.6 µM;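 active means mean replicate inhibition at least 60% with every replicate also reaching 60%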;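 further: luciferase light reporting Pax8 driven TPO promoter activity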
miR122 inh: miR-122 inhibition in Huh7 cells; Huh7 miR-122 Renilla luciferase sensor, 48 h; neutral wells = 0, positive control = 100; activation (reporter increase), % at 12.5 µM; 340,000 compounds, 0.3% hits; AID 602342;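 active means mean replicate activation score at least 90 and every replicate individually at or above 90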;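 further: higher luciferase means less miR-122 activity so hits act as miR-122 inhibitors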
Statin myotox sup: protects C2C12 myotubes from simvastatin toxicity; 330,000 compounds, 0.78% hits; ATP luminescence, 48 h; scaled: DMSO 0, geranylgeraniol control 100; rescue of ATP level, % at 7.49 µM;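 active means mean ATP rescue above about 67%, or every replicate alone reaching that limit, limit read from the data, passing the limit was not always enough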;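 further: myotubes were challenged with 10 µM simvastatin during compound exposure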
Each line names hits and unclear results; the compound was inactive in the other large screens; [ ] = remark or other dose. Sampled rows, rich in hits. Any-hit rate of the full collection: about 3.1%.

CCOc1ccc(CNC(=O)c2ccc(Sc3ccc(Cl)cc3)c(NC(C)=O)c2)cc1	none (no result: EWS-Fli block, miR122 inh, Statin myotox sup)
CCC(=O)N1[C@@H]2CN(C(=O)c3ccccc3F)c3ccccc3[C@@H]2[C@@H]1CO	none (no result: HIV Env fusion)
CCc1nc2c(OCc3ccccc3C)cccn2c1N(C)C(=O)c1ccco1	GSIS activator 60.7
COc1ccc(C)cc1S(=O)(=O)NCCC1=CCCCC1	miR122 inh 93.4 (no result: HIV Env fusion, PAX8 reporter)
CCCN1C[C@H](C)[C@@H](OC)CN(C)C(=O)c2cc(NC(=O)Nc3ccccc3F)ccc2OC[C@H]1C	none (no result: miR122 inh)
COc1ccc(S(=O)(=O)Nc2cccc3c2O[C@@H](CN(C)S(=O)(=O)c2cccs2)[C@@H](C)CN([C@@H](C)CO)C3=O)cc1	none (no result: PAX8 reporter, Statin myotox sup)
O=C(c1cc(COc2cccc3cnccc23)on1)N1CCCC(CCCO)C1 (configuration not stated)	HIV Env fusion 57 (no result: EWS-Fli block)
O=CNc1ccc2c(c1)Cc1cc([N+](=O)[O-])ccc1-2	HIV Env fusion 75
Cc1ccc(NCc2nnc(SCC(=O)c3ccc4c(c3)OCCO4)o2)c(C)c1	none (no result: HIV Env fusion, PAX8 reporter, miR122 inh)
O=c1c2ccccc2nc(SCc2ccc(F)cc2Cl)n1CCCN1CCOCC1	none
CCOc1ccc(CSC(CC(=O)O)C(=O)O)cc1 (configuration not stated)	Statin myotox sup 102.6 (no result: HIV Env fusion, EWS-Fli block, GSIS activator, PAX8 reporter)
C[C@H]1CCCCO[C@H](CN(C)C(=O)C2CCCCC2)[C@@H](C)CN([C@@H](C)CO)C(=O)c2cc(NC(=O)Nc3ccc(C(F)(F)F)cc3)ccc2O1	none (no result: PAX8 reporter, Statin myotox sup)
CCOc1ncccc1C(=O)N1CCN(c2cc(Cl)ccc2C)CC1	EWS-Fli block inconclusive (no result: miR122 inh, Statin myotox sup)
C/C(=N\Nc1cccc2cccnc12)c1ccccc1O	none (no result: Statin myotox sup)
Cc1ccc(C(=O)NNC(=O)C2CCN(Cc3ccccc3)CC2)cc1	none (no result: HIV Env fusion, EWS-Fli block, PAX8 reporter, Statin myotox sup)
C[C@H](CO)N1C[C@H](C)[C@H](CN(C)Cc2ccncc2)Oc2ccc(N(C)C)cc2CC1=O	none
CCN1CCN(c2sc(S(C)(=O)=O)nc2S(=O)(=O)c2ccc(C)cc2)CC1	PAX8 reporter 71
Cc1noc(C)c1S(=O)(=O)Nc1ccc2c(c1)CC(=O)N([C@@H](C)CO)C[C@@H](C)[C@@H](CN(C)CC1CCCCC1)O2	none
O=C(O)C(Cc1ccc(O)cc1)N1C(=O)c2ccccc2C1=O (configuration not stated)	GSIS activator 48
O=C(CN1CCOCC1)N[C@@H]1CC[C@@H](CCn2cc(C3CCCC3)nn2)O[C@@H]1CO	none (no result: HIV Env fusion, EWS-Fli block, miR122 inh, Statin myotox sup)
O=C(Nc1ccc(Cl)c(Cl)c1)Nc1ccc(N2CCCC2)c(S(=O)(=O)Nc2ccccc2Cl)c1	HIV Env fusion 81 (no result: EWS-Fli block, miR122 inh, Statin myotox sup)
CC=Cc1ccc2n(c1=O)C[C@H]1[C@H](CO)[C@@H](C(=O)NCC)N(C(=O)CC3CC3)[C@@H]21 (mixture of isomers)	none (no result: miR122 inh)
C=C1CCC[C@]2(C)C[C@H]3OC(=O)C(CN(C)CC(OC)OC)[C@H]3CC12 (some centres not stated)	PAX8 reporter 63 (no result: miR122 inh)
Cc1ccc(NC(=O)c2cc(C)nc3ccccc23)cc1	none
O=S(=O)(NCc1ccco1)c1ccc(S(=O)(=O)N2CCCCC2)cc1	Statin myotox sup 118 (no result: HIV Env fusion, PAX8 reporter)
Cc1ccc(S(=O)(=O)Nc2ccc3c(c2)CC(=O)N([C@H](C)CO)C[C@H](C)[C@H](CN(C)Cc2ccc(C(F)(F)F)cc2)O3)cc1	none
c1ccc(Cc2nnc(-c3ccccc3)o2)cc1	none (no result: EWS-Fli block, Statin myotox sup)
C[C@H]1CCCCO[C@@H](CN(C)S(=O)(=O)c2cccs2)[C@@H](C)CN([C@@H](C)CO)C(=O)c2cc(NS(=O)(=O)c3ccccc3)ccc2O1	HIV Env fusion 63[16.7 µM] (no result: Statin myotox sup)
O=C(Nc1ccc(N2CCCCC2)c(S(=O)(=O)Nc2ccccc2Cl)c1)c1cccnc1	none (no result: GSIS activator)
O=C(c1c(F)c(F)c(F)c(F)c1F)N1CCN(c2cccc(C(F)(F)F)c2)CC1	PAX8 reporter 66.8 (no result: EWS-Fli block)
CC(C)(C)n1nnnc1C(c1ccc(C(F)(F)F)cc1)N(Cc1ccc(F)cc1)Cc1ccco1 (configuration not stated)	none (no result: HIV Env fusion, EWS-Fli block, GSIS activator, PAX8 reporter)
Cc1nnc(SCC(=O)NCc2ccccc2)n1-c1ccccc1	Statin myotox sup 103 (no result: EWS-Fli block, GSIS activator)
C[C@H]1CN([C@@H](C)CO)S(=O)(=O)c2ccc(C#Cc3ccccc3)cc2O[C@@H]1CN(C)C(=O)CN(C)C	GSIS activator 48 (no result: PAX8 reporter)
